# Values joined by “and” are separate entries in the source; they are usually repeats but may differ in a detail not shown here. Equal entries are not always repeated. Unmarked numbers belong to inactive results. Records with an inconclusive call do not appear. Entries that show only a call come without a potency. Active and inactive are the calls of the source. The call rests on the fitted dose curve; in most records, active means well fitted curve in the direction sought with a large enough effect; inconclusive means small, poorly fitted or top-dose-only effect, or another doubt; inactive means no such curve, though single readings can be large; an effect the other way counts as inactive or inconclusive.
# How the values were obtained:
# [1] = target: Cytochrome P450 3A4 (Homo sapiens) (UniProt P08684); test: qHTS Assay for Inhibitors and Substrates of Cytochrome P450 3A4 (AID 884); further: nearly all actives have a fitted effect of over 50% in size; further: potency means the concentration at half of the fitted maximal effect; on activity change, negative = inhibition: series mostly up to about 57 µM
# Method in brief: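 Luminescent readout of luciferin produced by CYP3A4 (20 nM) dealkylation of Luciferin-PPXE, 25 uM (its KM). NADPH-driven reaction ran 60 min at RT after 10 min compound preincubation; data scaled to 57 uM ketoconazole as 100% inhibition.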
# [2] = target: Cytochrome P450 3A4 (Homo sapiens) (UniProt P08684); test: qHTS Assay for Activators of Cytochrome P450 3A4 (AID 885); further: nearly all actives have a fitted effect of over 65% in size
# Method in brief: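 Luminescent readout of luciferin formed from 25 uM Luciferin-PPXE (KM level) by 20 nM CYP3A4 in 200 mM KPO4, with 60 min NADPH-driven reaction at room temperature after 10 min compound exposure. Ketoconazole (57 uM) defined 100% inhibition.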
# [3] = Confirmation and Secondary Assay for Modulators of Hemoglobin Beta Chain Splicing at IVS2 654 locus (AID 910);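 further: HeLa cells stably carrying EGFP split by mutant beta-globin IVS2-654 intron; per-well total GFP intensity by laser scanning cytometry after 2-day treatment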
# Method in brief: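 Readout: per-well total peak green fluorescence (488 nm ex, 500–520 nm em) from objects 5–250 µm, reflecting correct splicing of an EGFP-654 reporter. Compounds were applied for 2 days at 37 °C to overnight-plated HeLa EGFP-654 cells; controls were DMSO and 500 nM IVS2-654 PNA.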
# [4] = Confirmation and Secondary Assay for Modulators of Hemoglobin Beta Chain Splicing at IVS2 705 locus (AID 930);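 further: HeLa cells stably expressing the EGFP-705 splicing reporter; GFP fluorescence per well restored by corrected splicing of the IVS2-705 intron in EGFP; series mostly up to about 46 µM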
# Method in brief: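 HeLa IVS2-705 EGFP reporter cells, 500/well, compound 2 d at 37C; correct splicing yields fluorescent EGFP. Control: 500 nM antisense PNA. Read-out: total peak GFP intensity.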
# [5] = target: Cytochrome P450 2D6 (Homo sapiens) (UniProt P10635); test: qHTS Assay for Inhibitors and Substrates of Cytochrome P450 2D6 (AID 891);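 further: luciferin methyl ether substrate demethylated by CYP2D6 with NADPH regeneration; nearly all actives have a fitted effect of over 60% in size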
# Method in brief: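 Luminescent read-out of luciferin formed by 5 nM human CYP2D6 demethylating 30 uM Luciferin-ME EGE (Km level) over 60 min at room temperature after NADPH regeneration addition. Data normalized to full inhibition by 1.43 uM quinidine.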
# [6] = target: Cytochrome P450 2C19 (Homo sapiens) (UniProt P33261); test: qHTS Assay for Inhibitors and Substrates of Cytochrome P450 2C19 (AID 899); further: nearly all actives have a fitted effect of over 60% in size; further: potency means the concentration at half of the fitted maximal effect
# Method in brief: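 Reactions contain 5nM enzyme, 10uM Luciferin-H EGE (KM) and 50mM KPO4; compound preincubates 10 min at 37C, NADPH regeneration starts turnover for 60 min. Luminescence after detection reagent gives activity.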
# Cytochrome P450 2D6 (Homo sapiens), sequence (P10635 whole entry, looked up): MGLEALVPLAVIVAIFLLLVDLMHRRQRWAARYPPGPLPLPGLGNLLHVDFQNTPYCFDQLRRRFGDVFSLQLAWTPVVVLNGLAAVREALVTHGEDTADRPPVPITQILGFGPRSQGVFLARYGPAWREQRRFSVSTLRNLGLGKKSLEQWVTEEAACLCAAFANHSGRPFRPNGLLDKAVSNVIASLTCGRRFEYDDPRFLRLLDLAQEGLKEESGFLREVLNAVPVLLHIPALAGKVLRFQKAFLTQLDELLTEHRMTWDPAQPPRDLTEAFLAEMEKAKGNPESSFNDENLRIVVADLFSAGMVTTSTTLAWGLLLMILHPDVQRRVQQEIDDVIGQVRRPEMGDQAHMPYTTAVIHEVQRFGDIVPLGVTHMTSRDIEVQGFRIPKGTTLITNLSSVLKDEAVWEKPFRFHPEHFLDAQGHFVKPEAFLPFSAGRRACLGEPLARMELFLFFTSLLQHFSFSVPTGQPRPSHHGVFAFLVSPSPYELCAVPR
# Cytochrome P450 3A4 (Homo sapiens), sequence (P08684 whole entry, looked up): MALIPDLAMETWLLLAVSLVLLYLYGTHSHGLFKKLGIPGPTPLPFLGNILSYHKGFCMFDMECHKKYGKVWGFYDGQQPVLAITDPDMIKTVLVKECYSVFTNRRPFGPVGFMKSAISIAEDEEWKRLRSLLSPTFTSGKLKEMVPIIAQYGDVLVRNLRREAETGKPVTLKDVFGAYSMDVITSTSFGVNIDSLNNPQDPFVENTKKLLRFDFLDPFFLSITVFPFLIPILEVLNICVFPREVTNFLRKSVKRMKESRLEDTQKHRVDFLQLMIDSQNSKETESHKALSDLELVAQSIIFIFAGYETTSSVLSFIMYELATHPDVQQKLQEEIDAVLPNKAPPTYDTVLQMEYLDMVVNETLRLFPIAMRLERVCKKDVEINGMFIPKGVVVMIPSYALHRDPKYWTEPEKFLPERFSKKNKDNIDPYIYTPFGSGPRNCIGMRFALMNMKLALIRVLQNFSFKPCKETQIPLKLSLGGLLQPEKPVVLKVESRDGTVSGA
# Cytochrome P450 2C19 (Homo sapiens), sequence (P33261 whole entry, looked up): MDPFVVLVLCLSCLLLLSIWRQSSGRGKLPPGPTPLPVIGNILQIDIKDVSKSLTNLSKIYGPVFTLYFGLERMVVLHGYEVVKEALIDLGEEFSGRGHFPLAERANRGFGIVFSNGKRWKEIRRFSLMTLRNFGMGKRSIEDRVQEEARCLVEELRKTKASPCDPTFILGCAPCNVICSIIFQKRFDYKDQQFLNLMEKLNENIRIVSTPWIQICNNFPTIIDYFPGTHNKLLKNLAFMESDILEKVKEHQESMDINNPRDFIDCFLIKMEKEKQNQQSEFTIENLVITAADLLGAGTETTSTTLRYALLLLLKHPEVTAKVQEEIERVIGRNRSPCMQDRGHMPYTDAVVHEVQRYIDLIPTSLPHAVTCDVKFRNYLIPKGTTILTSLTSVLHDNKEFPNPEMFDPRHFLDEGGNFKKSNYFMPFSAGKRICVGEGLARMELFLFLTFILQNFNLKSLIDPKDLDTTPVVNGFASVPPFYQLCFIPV
structure (smiles),measurement,setting,value
COc1cc(O)c(C(=O)/C=C/c2ccc(O)c(OC)c2)c(OC)c1,Potency,[1],7.94 µM (active)
same,Potency,[2],inactive
same,outcome,[3],inactive
same,outcome,[4],inactive
CC(=O)OCC1OC(C#Cc2ccc(C(C)(C)C)cc2)C=CC1OC(C)=O (stereo unspecified),"activity change, negative = inhibition",[1],-26.6% [at 11.4 µM]
same,Potency,[5],inactive
same,Potency,[6],inactive
O=C1C=CC(=C(c2ccc(O)cc2)c2ccc(O)cc2)C=C1,Potency,[1],20 µM (active)
same,Potency,[2],inactive
same,outcome,[3],inactive
same,outcome,[4],inactive
CCCNC(=O)OC[C@@H]1O[C@H](CCO/N=C\[C@@H](C)[C@H](OCc2ccccc2)C(C)C)C=C[C@@H]1Oc1ccc(OC)cc1,Potency,[1],3.98 µM (active)
same,Potency,[6],3.16 µM (active)
COc1ccc2c(c1)OC/C(=C/c1ccc(OC)c(OC)c1)C2=O,Potency,[1],7.94 µM (active)
same,Potency,[2],inactive
same,outcome,[3],inactive
same,outcome,[4],inactive
O=C(/C=C/c1ccccc1)N1CCCC1CO (stereo unspecified),"activity change, negative = inhibition",[1],-20.7% [at 11.4 µM]
same,Potency,[5],inactive
same,Potency,[6],inactive
COC(C(C)/C=C/CC(=O)OCCCc1ccccc1)C1CCCCC1 (stereo unspecified),"activity change, negative = inhibition",[1],-20.5% [at 11.4 µM]
same,Potency,[5],inactive
same,Potency,[6],inactive
COC(=O)C/C=C1\c2ccccc2C(OC)C1C (stereo unspecified),"activity change, negative = inhibition",[1],-21.3% [at 11.4 µM]
same,Potency,[6],inactive
COC(=O)c1ccc(CN2[C@@H]3C[C@@H](O)CC[C@@H]3C[C@H]2C(=O)OC)cc1,Potency,[2],inactive
COc1cccc([C@H](O)Cn2cc(-c3cccc(CON=C(C)C)c3)nn2)c1,"activity change, positive = activation",[2],-43.8% [at 11.4 µM]
COC(=O)[C@@H]1C[C@@]2(O)[C@@H](O)[C@@H](O)[C@@H](O)C[C@H]2N1CC1CCCCC1,Potency,[2],inactive
CO[C@H]1COC(=O)C/C=C\[C@@H](C)[C@H](OC)COC(=O)CCC[C@@H]1C,"activity change, positive = activation",[2],-58.3% [at 11.4 µM]
CCc1cc2c(nc1CC)CCN(CC/C(C)=N/OC[C@H]1O[C@H](c3ccccc3)C=C[C@@H]1Oc1ccc(OC)cc1)C2,"activity change, positive = activation",[2],-51.8% [at 11.4 µM]
COc1ccc(OC2C(O)COC2/C=C/c2ccccc2)cc1 (stereo unspecified),"activity change, positive = activation",[2],-47.5% [at 11.4 µM] and -40.4% [at 11.4 µM]
NC(=O)c1cc[n+](CC2=C(C(=O)O)N3C(=O)C(NC(=O)C(c4ccccc4)S(=O)(=O)[O-])C3SC2)cc1 (stereo unspecified),Potency,[1],inactive
same,outcome,[3],inactive
same,outcome,[4],inactive
O=C(N/N=C1/C[C@@H](O)[C@@H](O)[C@@H]2[C@H]3C(=O)N(c4ccc(F)cc4F)C(=O)[C@@H]3CC[C@H]12)OCc1ccccc1,"activity change, positive = activation",[2],-37% [at 11.4 µM]
COc1ccc(/C=C/C(=O)c2cc(O)ccc2O)cc1,Potency,[1],inactive
same,outcome,[3],inactive
same,outcome,[4],inactive
NC(C(=O)O)C(O)C(=O)O (stereo unspecified),Potency,[1],inactive
same,outcome,[3],inactive
same,outcome,[4],inactive
COC(=O)[C@@H]1C[C@@]2(O)[C@H](O)[C@H](O)[C@H](O)C[C@H]2N1Cc1ccc(-c2ccccc2)cc1,Potency,[2],inactive
COC(=O)c1ccc(CN2[C@H](C(=O)OC)C[C@@]3(O)[C@H](O)[C@H](O)[C@H](O)C[C@@H]23)cc1,Potency,[2],inactive
C[C@]12CCC3c4ccc(O)cc4CCC3C1CCC2OC(=O)CCC1CCCC1 (stereo partly specified),Potency,[1],inactive
same,outcome,[3],inactive
same,outcome,[4],inactive
CO[C@@H]1/C=C\CC(=O)N[C@@H](C)C(=O)OC[C@@H](OC)[C@H](C)CCCC(=O)OC[C@H]1C,"activity change, positive = activation",[2],-57.1% [at 11.4 µM]
O=C1[C@H]2[C@H]3[C@H](O)[C@H](O)C/C(=N/OC[C@@H](O)COCc4ccco4)[C@H]3CC[C@@H]2C(=O)N1c1cccc(Oc2ccccc2)c1,"activity change, positive = activation",[2],-40.2% [at 11.4 µM]
Nc1cc(=O)[nH]c(=O)n1Cc1ccccc1,Potency,[2],inactive
CC(C)CO/N=C1/C[C@@H](O)[C@@H](O)[C@@H]2[C@@H]3C(=O)N(Cc4ccccc4)C(=O)[C@H]3CC[C@H]12,"activity change, positive = activation",[2],-30.2% [at 11.4 µM]
CC(=O)OC[C@@H]1O[C@@H](O/N=C2/C[C@@H](O)[C@@H](O)[C@@H]3[C@@H]4C(=O)N(Cc5ccc6c(c5)OCO6)C(=O)[C@H]4CC[C@@H]23)[C@H](OC(C)=O)[C@H](OC(C)=O)[C@@H]1OC(C)=O,"activity change, positive = activation",[2],-36.6% [at 11.4 µM]
CN1C[C@@H]2C(c3ccccc3)C3(c4ccc(C#N)cc4)CC2(C3)[C@H]1c1ccccc1 (stereo partly specified),Potency,[2],inactive
CNC(=O)Oc1ccc2c(c1)[C@@]1(C)CCN(C)C1N2C (stereo partly specified),Potency,[1],inactive
same,outcome,[3],inactive
same,outcome,[4],inactive
CC(=O)OC[C@@H]1O[C@H](CCO/N=C(\C)CCN2CCCc3nc(C)c(C)cc32)C=C[C@@H]1OC(C)=O,"activity change, positive = activation",[2],-42.6% [at 11.4 µM]
CN1C[C@@H]2C(c3ccccc3)C3(c4ccccc4)CC2(C3)[C@H]1c1ccccc1 (stereo partly specified),Potency,[2],inactive
COC(=O)c1ccc(C23CC4(C2)[C@H](CN(CC2CCCCC2)[C@@H]4c2ccccc2)C3c2ccc(C(F)(F)F)cc2)cc1 (stereo partly specified),Potency,[2],inactive
Cn1c(N)c(C(=O)COC(=O)c2ccnc3ccccc23)c(=O)n(C)c1=O,Potency,[2],inactive
Cn1c(N)c(C(=O)COC(=O)c2cc(C(F)(F)F)nc3ccccc23)c(=O)n(Cc2ccccc2)c1=O,Potency,[2],inactive
c1ccc(-c2ccc(CN3C[C@@H]4C(c5ccccc5)C5(c6cccnc6)CC4(C5)[C@H]3c3ccccc3)cc2)cc1 (stereo partly specified),Potency,[2],inactive
O=C1[C@H]2[C@H]3[C@H](O)[C@H](O)C/C(=N/OC[C@@H](O)COCc4ccco4)[C@@H]3CC[C@@H]2C(=O)N1c1cccc(Oc2ccccc2)c1,"activity change, positive = activation",[2],-40.2% [at 11.4 µM]
C#CCCCO/N=C1/C[C@@H](O)[C@@H](O)[C@@H]2[C@@H]3C(=O)N(CCC(=O)OCC)C(=O)[C@H]3CC[C@@H]12,"activity change, positive = activation",[2],-45.7% [at 11.4 µM]
N#Cc1ccc(C23CC4(C2)[C@H](CN(Cc2ccc(-c5ccccc5)cc2)[C@@H]4c2ccccc2)C3c2ccccc2)cc1 (stereo partly specified),Potency,[2],inactive
CCC1=C(OC(=O)N(CC)CC)N2C(=O)OC(=NCCOC)[C@]2(C)[C@H]2C1=CC[C@H]1C(=O)N(C)C(=O)[C@H]12,Potency,[2],inactive
COC(=O)c1cccc(C23CC4(C2)[C@H](CN(Cc2ccc(C(F)(F)F)cc2)[C@@H]4c2ccccc2)C3c2ccc(C(F)(F)F)cc2)c1 (stereo partly specified),Potency,[2],inactive

# — PubChem BioAssay (NCATS)
